For assay [1], the target named is 5'-AMP-activated protein kinase catalytic subunit alpha-2 (Homo sapiens) (UniProt P54646). Particulars: at 1 µM.
Assay [2] has as its target T1, NUAK family SNF1-like kinase 1 (Homo sapiens) (UniProt O60285).
T1 sequence (whole entry): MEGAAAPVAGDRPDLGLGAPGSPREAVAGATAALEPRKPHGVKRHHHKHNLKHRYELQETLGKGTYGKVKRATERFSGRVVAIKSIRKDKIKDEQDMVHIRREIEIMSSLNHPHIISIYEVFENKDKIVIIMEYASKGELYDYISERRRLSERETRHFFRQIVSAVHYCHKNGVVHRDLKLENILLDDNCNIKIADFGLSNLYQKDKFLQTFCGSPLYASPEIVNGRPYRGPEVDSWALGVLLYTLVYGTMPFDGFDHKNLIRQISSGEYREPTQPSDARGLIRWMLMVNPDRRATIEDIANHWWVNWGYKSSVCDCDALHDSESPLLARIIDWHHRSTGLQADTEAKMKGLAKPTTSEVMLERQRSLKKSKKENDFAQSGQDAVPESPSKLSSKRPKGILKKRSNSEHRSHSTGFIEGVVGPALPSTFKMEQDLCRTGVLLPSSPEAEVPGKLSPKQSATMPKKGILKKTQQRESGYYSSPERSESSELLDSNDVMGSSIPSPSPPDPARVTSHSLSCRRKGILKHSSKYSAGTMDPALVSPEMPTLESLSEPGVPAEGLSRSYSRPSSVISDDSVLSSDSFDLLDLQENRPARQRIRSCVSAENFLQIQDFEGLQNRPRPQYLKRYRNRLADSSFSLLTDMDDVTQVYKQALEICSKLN
As to conditions: at 0.1 µM.

Assay [3] deals with T1, NUAK family SNF1-like kinase 1 (Homo sapiens). Particulars: at 1 µM.
Assay [4] concerns the target T2, Serine/threonine-protein kinase BRSK1 (Homo sapiens) (UniProt Q8TDC3).
T2 sequence (whole entry): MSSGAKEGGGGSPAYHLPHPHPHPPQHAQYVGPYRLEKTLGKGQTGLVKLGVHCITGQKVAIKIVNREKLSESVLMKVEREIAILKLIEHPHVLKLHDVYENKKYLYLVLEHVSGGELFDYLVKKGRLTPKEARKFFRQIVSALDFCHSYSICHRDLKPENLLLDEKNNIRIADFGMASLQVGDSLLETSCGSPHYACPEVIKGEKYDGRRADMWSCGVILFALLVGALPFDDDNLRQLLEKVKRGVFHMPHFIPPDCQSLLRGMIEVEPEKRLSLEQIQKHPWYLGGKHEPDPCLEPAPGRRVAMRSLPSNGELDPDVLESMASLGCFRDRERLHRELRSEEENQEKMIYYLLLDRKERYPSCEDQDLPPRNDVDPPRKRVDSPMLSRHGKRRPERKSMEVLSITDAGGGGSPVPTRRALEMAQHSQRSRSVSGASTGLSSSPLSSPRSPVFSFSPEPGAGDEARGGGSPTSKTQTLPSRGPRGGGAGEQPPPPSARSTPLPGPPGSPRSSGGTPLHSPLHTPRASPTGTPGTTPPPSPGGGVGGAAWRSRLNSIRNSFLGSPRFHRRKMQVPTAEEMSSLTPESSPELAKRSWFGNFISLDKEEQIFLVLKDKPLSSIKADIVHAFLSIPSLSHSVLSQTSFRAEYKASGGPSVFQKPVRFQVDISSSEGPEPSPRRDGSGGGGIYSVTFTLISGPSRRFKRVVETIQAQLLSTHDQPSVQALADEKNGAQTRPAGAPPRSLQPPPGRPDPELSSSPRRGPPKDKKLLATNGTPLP
Particulars: at 0.1 µM.

Assay [5] has as its target T2, Serine/threonine-protein kinase BRSK1 (Homo sapiens). Particulars: at 1 µM.
The target of assay [6] is T3, Serine/threonine-protein kinase BRSK2 (Homo sapiens) (UniProt Q8IWQ3).
T3 sequence (whole entry): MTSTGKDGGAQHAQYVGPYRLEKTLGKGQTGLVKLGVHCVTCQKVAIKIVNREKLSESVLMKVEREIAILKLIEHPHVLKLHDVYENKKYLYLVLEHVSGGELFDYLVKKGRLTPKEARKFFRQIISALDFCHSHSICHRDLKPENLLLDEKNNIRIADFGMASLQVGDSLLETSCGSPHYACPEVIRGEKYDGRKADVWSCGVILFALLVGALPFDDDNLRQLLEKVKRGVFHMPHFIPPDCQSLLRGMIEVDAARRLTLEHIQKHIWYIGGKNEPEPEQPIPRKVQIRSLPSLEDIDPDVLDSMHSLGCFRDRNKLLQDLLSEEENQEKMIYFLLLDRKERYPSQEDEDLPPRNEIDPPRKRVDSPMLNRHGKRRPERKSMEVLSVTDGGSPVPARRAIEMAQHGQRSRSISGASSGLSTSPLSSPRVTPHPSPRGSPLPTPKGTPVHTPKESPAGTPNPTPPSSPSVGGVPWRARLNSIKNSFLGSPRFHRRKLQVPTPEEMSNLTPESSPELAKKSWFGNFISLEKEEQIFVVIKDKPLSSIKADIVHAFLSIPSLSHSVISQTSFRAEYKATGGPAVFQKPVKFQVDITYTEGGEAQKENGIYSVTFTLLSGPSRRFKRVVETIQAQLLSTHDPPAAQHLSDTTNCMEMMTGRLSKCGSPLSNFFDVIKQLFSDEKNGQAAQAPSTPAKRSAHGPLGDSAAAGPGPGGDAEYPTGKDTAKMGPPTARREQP
Particulars: at 0.1 µM.

Assay [7] concerns the target T3, Serine/threonine-protein kinase BRSK2 (Homo sapiens). As to conditions: at 1 µM.
Assay [8] deals with Calcium/calmodulin-dependent protein kinase type 1D (Homo sapiens) (UniProt Q8IU85). As to conditions: at 0.1 µM.
Assay [9] shares this target. Particulars: at 1 µM.
The target of assay [10] is Calcium/calmodulin-dependent protein kinase type II subunit alpha (Homo sapiens) (UniProt Q9UQM7). Particulars: at 0.1 µM.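 Further: reported values are averages (mean inhibition of CAMK2A).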
Calcium/calmodulin-dependent protein kinase type II subunit alpha (Homo sapiens), sequence (Q9UQM7 whole entry): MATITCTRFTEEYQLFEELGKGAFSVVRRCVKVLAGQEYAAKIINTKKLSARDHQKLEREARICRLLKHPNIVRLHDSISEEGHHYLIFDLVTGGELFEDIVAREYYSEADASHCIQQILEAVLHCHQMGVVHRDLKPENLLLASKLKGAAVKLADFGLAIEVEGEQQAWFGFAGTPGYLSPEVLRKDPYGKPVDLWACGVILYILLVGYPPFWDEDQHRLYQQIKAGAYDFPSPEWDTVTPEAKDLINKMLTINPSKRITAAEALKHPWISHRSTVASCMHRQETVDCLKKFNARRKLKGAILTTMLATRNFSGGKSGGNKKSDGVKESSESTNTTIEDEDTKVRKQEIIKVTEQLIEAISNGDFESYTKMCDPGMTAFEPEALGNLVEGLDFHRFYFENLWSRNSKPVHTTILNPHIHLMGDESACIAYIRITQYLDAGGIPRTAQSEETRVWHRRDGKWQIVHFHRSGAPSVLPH

5'-AMP-activated protein kinase catalytic subunit alpha-2 (Homo sapiens), sequence (P54646 whole entry, looked up): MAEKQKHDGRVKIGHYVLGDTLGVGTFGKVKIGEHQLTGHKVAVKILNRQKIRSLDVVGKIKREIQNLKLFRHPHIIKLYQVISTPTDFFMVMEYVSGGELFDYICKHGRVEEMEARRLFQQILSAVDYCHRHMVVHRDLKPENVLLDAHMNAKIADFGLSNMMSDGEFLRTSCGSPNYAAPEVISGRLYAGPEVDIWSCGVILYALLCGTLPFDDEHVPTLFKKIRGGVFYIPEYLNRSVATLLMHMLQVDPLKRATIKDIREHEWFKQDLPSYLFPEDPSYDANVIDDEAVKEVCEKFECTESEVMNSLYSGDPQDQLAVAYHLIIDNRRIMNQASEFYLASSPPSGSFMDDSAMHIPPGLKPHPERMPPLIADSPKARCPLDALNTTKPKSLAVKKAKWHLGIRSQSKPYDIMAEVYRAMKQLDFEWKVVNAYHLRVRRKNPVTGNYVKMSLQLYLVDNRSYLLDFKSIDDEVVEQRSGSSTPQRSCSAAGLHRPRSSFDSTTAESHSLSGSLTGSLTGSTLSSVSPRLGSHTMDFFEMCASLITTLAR
Calcium/calmodulin-dependent protein kinase type 1D (Homo sapiens), sequence (Q8IU85 whole entry, looked up): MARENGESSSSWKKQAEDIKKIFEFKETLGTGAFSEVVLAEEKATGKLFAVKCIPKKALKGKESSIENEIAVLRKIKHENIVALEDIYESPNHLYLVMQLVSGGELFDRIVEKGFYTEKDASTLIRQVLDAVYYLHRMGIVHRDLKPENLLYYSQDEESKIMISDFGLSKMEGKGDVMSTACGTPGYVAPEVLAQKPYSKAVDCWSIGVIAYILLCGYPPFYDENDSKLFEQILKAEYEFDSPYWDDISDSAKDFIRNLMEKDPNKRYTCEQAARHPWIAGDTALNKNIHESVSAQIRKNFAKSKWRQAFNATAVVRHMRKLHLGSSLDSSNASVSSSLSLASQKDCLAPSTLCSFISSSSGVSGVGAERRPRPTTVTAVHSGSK

For the compound `O=C(Nc1ccc(Oc2ccc3[nH]c(NC(=O)c4ccco4)nc3c2)cc1)Nc1cc(C(F)(F)F)ccc1F`, the inhibition (in general, the change of the read-out against control, counted positive when it falls) in assay [1] is 3.81%; in assay [2], 0.89%; in [3] it was 5.7%; in [4], 0.62%; in [5], -0.05%; in assay [6], -0.37%. Besides, the inhibition in [7] is 1.01%; in [8], 0.46%; in [9], 3.08%; in assay [10] it was 0.33%.
For `Cc1ccc2c(-c3ccnc(Nc4ccc5c(c4)OCCO5)n3)c(-c3ccc(C(F)(F)F)cc3)nn2n1`, the inhibition in [1] is 1.71%; in assay [2] it was -1.23%; in [3], 1.59%; in assay [4], -0.85%; in assay [5] it was 1.31%; in assay [6] it was 0.24%. Further, the inhibition in assay [7] is 0.79%; in assay [8], 0.52%; in [9], 9.99%; in assay [10] it was 0.68%.
Take `CS(=O)(=O)CCNCc1nc(-c2ccc3ncnc(Nc4ccc(OCc5cccc(C(F)(F)F)c5)cc4)c3c2)cs1`: the inhibition in assay [1] was 2.15%; in [2] it was 0.06%; in [3] it was 2.2%; in [4], 2.31%; in assay [5] it was -0.57%; in assay [6], 0.24%. Moreover, the inhibition was 1.3% in [7], -0.5% in assay [8], 2.37% in assay [9] and 1.59% in assay [10].
Regarding `N#Cc1c(NC(=O)c2ccccc2F)sc2c1CCCC2`, the inhibition in [1] worked out at 0.55%; in assay [2], 2.6%; in assay [3], 3.42%; in assay [4], 0.36%; in assay [5], 1.62%; in [6], 1.76%. Moreover, the inhibition in assay [7] was 3.8%; in assay [8], -0.22%; in assay [9], 0.3%; in [10], -2.24%.
With `FC(F)(F)c1ccc(-c2nn3ncccc3c2-c2ccnc(Nc3ccc4c(c3)OCCO4)n2)cc1`, the inhibition was determined as 4.55% in assay [1]; 4.03% in [2]; 5.73% in [3]; 5.08% in [4]; 8.29% in assay [5]; 6.76% in assay [6]. Moreover, the inhibition was 11.7% in [7], 2.95% in [8], -0.58% in assay [9] and -2.94% in [10].
Take `COc1cccc(-n2ncc3c(N/N=C/c4ccc(C)cc4)ncnc32)c1`: the inhibition is 6% in assay [1]; 6.88% in assay [2]; 16.2% in assay [3]; 6.04% in [4]; 9.05% in [5]; 5.73% in [6]. The inhibition was 12.7% in [7], 0.52% in assay [8], 3.47% in assay [9] and 3.6% in [10].
On to `CN1CCN(C(=O)c2ccc(NC(=O)Nc3ccc(N(C)c4ccnc(Nc5ccc(CS(C)(=O)=O)cc5)n4)cc3)cc2)CC1`, for which the inhibition was 7.01% in assay [1]; 0.11% in [2]; 44.5% in assay [3]; 0.56% in [4]; 2.28% in assay [5]; 0.38% in assay [6]. Also, the inhibition in assay [7] was 7.68%; in assay [8], 0.6%; in assay [9], 2.18%; in assay [10], 1.63%.
On to `NS(=O)(=O)c1cccc(Nc2cc(-c3ccc(F)cc3)n[nH]2)c1`, for which the inhibition is 10.9% in assay [1]; -3.46% in assay [2]; 12.6% in assay [3]; 1.36% in assay [4]; 5.97% in [5]; 3.15% in assay [6]. For the same compound, the inhibition was 11.2% in assay [7], -0.34% in [8], -0.05% in assay [9] and 2.68% in assay [10].
In the case of `[O-][S+]1CCN(Cc2ccc(-c3ccc4ncnc(Nc5ccc(OCc6ccccc6)c(Cl)c5)c4c3)o2)CC1`, the inhibition in assay [1] is 1.22%; in assay [2], -2.45%; in assay [3], -2.99%; in [4] it was 0.95%; in assay [5], 0.18%; in [6], 1.49%. Further, the inhibition was 2.79% in [7], -0.14% in assay [8], 0.11% in assay [9] and -0.84% in [10].
With `CN(c1ccc(NC(=O)Nc2ccc(OC(F)(F)F)cc2)cc1)c1ccnc(Nc2cccc(S(N)(=O)=O)c2)n1`, the inhibition in assay [1] is 2.41%; in [2], -0.52%; in assay [3], 10.1%; in assay [4], 1.53%; in assay [5], 5.53%; in assay [6], 1.94%. The inhibition in [7] was 1.96%; in assay [8], -0.31%; in assay [9] it was 0.2%; in [10], 3.05%.
As to `OCc1ccc(-c2nc(-c3ccccn3)c(-c3ccc4c(c3)OCO4)[nH]2)cc1`, the inhibition in [1] is 4.26%; in [2], 3.72%; in assay [3] it was 5.56%; in assay [4], 2.53%; in [5], 1.5%; in assay [6], 2%. The inhibition in assay [7] was found to be 0.59%; in assay [8], 0.54%; in assay [9] it was 0.26%; in assay [10], 4.98%.
Turning to `Cc1ccc(O)cc1Nc1ccnc2ccc(S(C)(=O)=O)cc12`, the inhibition turned out to be 3.93% in assay [1]; 2% in [2]; 4.91% in [3]; 0.5% in assay [4]; 1.8% in assay [5]; 2.1% in [6]. Also, the inhibition in assay [7] was 5.1%; in [8] it was -0.51%; in assay [9] it was 0.98%; in assay [10], 2.94%.
Consider `Cc1ccc(C(=O)NC2CC2)cc1-c1ccc2[nH]ncc2c1`, for which the inhibition was -3.42% in assay [1]; 6.51% in [2]; 6.93% in assay [3]; 1.35% in assay [4]; 3.03% in assay [5]; 1.54% in [6]. The inhibition in assay [7] was 5.84%; in [8], -0.69%; in [9] it was 0.06%; in assay [10], -4.3%.
For `CC(C)c1ccc(Nc2nccc(-c3cnn4ncccc34)n2)cc1`, the inhibition was 4.11% in [1]; 12.6% in [2]; 48.9% in assay [3]; -0.04% in [4]; 3.13% in [5]; 1.33% in [6]. Further, the inhibition in [7] was 4.11%; in assay [8], -0.71%; in assay [9], 2.35%; in [10], 1.42%.
Consider `COc1cc2ncnc(Nc3ccc4c(cnn4Cc4ccccc4)c3)c2cc1OC`, for which the inhibition is 3.91% in assay [1]; -0.12% in [2]; 2.05% in assay [3]; 1.23% in [4]; 1.11% in [5]; 0.79% in [6]. The inhibition in [7] turned out to be 4.84%; in assay [8], 0.22%; in assay [9], 1.49%; in [10] it was 0.08%.
As for `O=C1Nc2ccccc2/C1=C/Nc1ccc2[nH]c(=O)[nH]c2c1`, the inhibition worked out at 12.8% in assay [1]; 12.6% in assay [2]; 46% in assay [3]; 1.38% in assay [4]; 15.7% in assay [5]; 5.21% in [6]. Further, the inhibition in assay [7] was 25.8%; in [8], -1.27%; in assay [9], 1.07%; in assay [10], 3.83%.
Consider `NS(=O)(=O)c1ccc(NC=C2C(=O)Nc3ccc4ncsc4c32)cc1`, for which the inhibition in assay [1] worked out at 53.4%; in assay [2] it was 69.9%; in assay [3] it was 69.8%; in assay [4], 34.1%; in [5] it was 60.3%; in assay [6], 45.2%. The inhibition in assay [7] was determined as 63.6%; in assay [8] it was 2.99%; in assay [9], 8.72%; in assay [10], 4.91%.

(Values after ChEMBL document CHEMBL1961873, “Compounds: GSK PKIS; Assays: Nanosyn kinase panel” (2012).)
